Compounds with a hit are over-represented: about 2% of the library has one in this group of screens.
NadD block – inhibitors of Staphylococcus aureus NadD; purified NadD enzyme, colorimetric absorbance read-out; inhibition, % at 20 µM; 360,000 tested, 0.78% active; in the data active = inhibition above about 26%
ARNT TACC3 PPI – disruptors of human ARNT/TACC3 interaction | Q9Y6A5 | AlphaScreen His-ARNT PAS-B/GST-TACC3 binding, luminescence; TACC3 fragment carries E629A point mutation | inhibition, % at 9.99 µM | 390,000 tested, 0.66% active | AID 623870;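 active = mean inhibition of replicates at least 50% and at least half of replicates each reaching 50%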;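 note: 0% = complete ARNT plus TACC3 wells and 100% = ARNT alone without TACC3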
Neddylation inh – blocks human cullin neddylation; 360,000 tested, 0.58% active; AID 651699; P61081+Q13564; TR-FRET cullin neddylation, biochemical; inhibition, % at 25 µM; in the data active = inhibition above about 36%
HGIII-sPLA2 inh – Inhibits HGIII-sPLA2 liposome hydrolysis, primary screen; QFRET BODIPY PC-A2 liposome hydrolysis, fluorescence; 370,000 tested, 0.56% active; inhibition, % at 12.2 µM; AID 743126;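 active = inhibition above mean plus 3 SD of compounds lying within the high and low control bounds, cut at about 19% in these data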;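 note: 0% = median of test compound wells and 100% = no enzyme DMSO wells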
DAGLB inhibitor – blocks human DAGLB lipase activity; Q8NCG7; HEK293T DAGLB membrane lysate, EnzChek fluorogenic substrate; inhibition, % at 5.17 µM; 340,000 tested, 0.059% active; AID 504411; in the data active = inhibition above about 34%;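 note: 0% = enzyme with vehicle and 100% = wells lacking enzyme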
sPLA2 confirm – human GIII-sPLA2 inhibition, confirmation. shares compounds with HGIII-sPLA2 inh. recombinant hGIII-sPLA2, BODIPY PC-A2 QFRET fluorescence. inhibition, % at 12.2 µM. 2,000 tested, 34% active. AID 743280;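 active = mean inhibition across triplicates above the hit cutoff set in the earlier primary screen, cut at about 19% in these data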;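 note: 0% = enzyme with DMSO and 100% = DMSO wells lacking enzyme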
535nm interf – optically interferes with 535nm fluorescence in sPLA2 counter-screen | shares compounds with HGIII-sPLA2 inh | BODIPY FL product fluorescence interference, QFRET | inhibition, % at 12.2 µM | 2,000 tested, 8.5% active | AID 743282;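 active = average inhibition above the solvent-only control mean plus 3 SD, cut at about 6% in these data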;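 note: 0% = DMSO with substrate plus product and 100% = DMSO with substrate alone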
BODIPY interf DR – interferes with 535nm fluorescence in dose response counter-screen. shares compounds with HGIII-sPLA2 inh. BODIPY FL product fluorescence interference, cell-free. AID 743455. IC50, µM. 240 tested, under 10 active;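 active = IC50 at or below 10 µM; inactive = IC50 above 10 µM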
An asterisk follows results filed as active; . = not tested or not shown.

SMILES | NadD block | ARNT TACC3 PPI | Neddylation inh | HGIII-sPLA2 inh | DAGLB inhibitor | sPLA2 confirm | 535nm interf | others
CC(C1CC2CCC1C2)N1CC(O)=C(c2nc3ccccc3[nH]2)C1=N (configuration not stated) | -2.9 | 8.2 | 21.6 | 27.6* | 0.3 | 20.7* | -3.6
Cc1cccc(NC(=S)NNC(=O)c2ccco2)c1 | -1.4 | 7.3 | 12.3 | 16.7 | 0.4 | . | .
Cc1cc(C(=O)COC(=O)c2ccccc2O)c(C)n1CC1CCCO1 (configuration not stated) | -5.4 | . | 3.2 | -3.6 | -2.0 | . | .
O=C(C[C@H]1C[C@@H]2c3cc(NS(=O)(=O)c4ccc(F)cc4)ccc3O[C@@H]2[C@@H](CO)O1)NCc1ccc(-c2ccccc2)cc1 | . | 9.4 | . | . | . | . | .
COc1ccc(NC(=S)NC2CC3CCC2C3)c(OC)c1 (configuration not stated) | 2.3 | 6.3 | -0.6 | 20.7* | -0.2 | 19.7* | -1.2
Cc1ccc2nc(COC(=O)c3ccc(Cl)nc3)cc(=O)n2c1 | -4.1 | 0.0 | 19.8 | 3.5 | -0.2 | . | .
COc1ccc(NC(=O)Nc2nnc(-c3ccncc3)s2)cc1 | 8.9 | . | -1.3 | -5.9 | 3.0 | . | .
COC(=O)c1c(Sc2ccccc2)c2ccccc2n1C | 18.0 | -4.5 | -38.5 | 19.5* | -11.0 | 0.9 | -4.1
NC(c1csc(Nc2nncc3ccccc23)n1)C1CCCCC1 (configuration not stated) | -1.4 | . | 8.0 | 19.7* | . | 7.6 | -20.8
O=C(NCC[C@H]1CC[C@H](NS(=O)(=O)Cc2ccccc2)[C@@H](CO)O1)C1CC1 | . | 5.5 | . | . | . | . | .
CCSC(=S)c1c(C)[nH]n(-c2ccccc2)c1=O | -6.7 | 11.3 | -7.8 | 19.3* | 0.9 | 12.5 | -1.2
C[C@@H]1CN([C@@H](C)CO)S(=O)(=O)c2ccc(C#Cc3ccc(F)cc3)cc2O[C@H]1CN(C)C(=O)CN(C)C | . | 1.4 | . | . | . | . | .
Cc1ccc(NC(=S)NNC(=O)c2cnccn2)cc1 | . | . | . | 30.4* | . | 27.4* | 0.4
C=CCN1C(=O)c2ccc(C(=O)OCC(=O)Nc3ccccc3OC)cc2C1=O | -3.5 | . | -52.4 | 19.5* | -2.5 | -1.6 | -3.6
CC(C)(C)c1ccc(C(=O)NCC(=O)NNC(=O)c2ccccc2O)cc1 | 3.0 | -1.9 | 35.3 | 20.7* | 5.0 | 13.2 | -4.7
CO/N=C1\CCn2c1c(C)c1ccccc12 | 4.6 | -31.3 | 17.3 | 19.8* | -1.6 | 13.8 | -6.5
O=C(C[C@@H]1CC[C@@H]2[C@H](COC[C@@H](O)CN2Cc2cc(F)ccc2F)O1)NCc1ccc(Cl)cc1 | . | 9.2 | . | . | . | . | .
O=[N+]([O-])c1ccccc1C=NNC(=S)NN=Cc1ccccc1[N+](=O)[O-] | 16.8 | 8.1 | -39.8 | 23.7* | 1.5 | 48.6* | 7.3*
CCc1ccc(/C=C2\SC(=S)N(CCCC(=O)Nc3ccccn3)C2=O)cc1 | 3.5 | -5.8 | -10.2 | 8.3 | 1.3 | . | .
O=C(N/N=C/c1ccccc1F)C(=O)N1CCCCCC1 | 0.7 | 2.4 | -4.0 | -1.1 | -0.9 | . | .
Cc1cc(=O)oc(C)c1C(=O)Nc1ccccc1F | -2.6 | -4.9 | -5.6 | 25.5* | -1.5 | 0.7 | -8.3
CN1C(=O)c2cc(NC(=O)c3cccs3)ccc2OC[C@H]2O[C@H](CC(=O)NCC(F)(F)F)CC[C@@H]21 | . | 0.0 | . | . | . | . | .
CCCCNC(=S)N/N=C/c1cccc(OCC)c1O | 4.1 | 0.8 | 8.3 | 24.3* | 7.3 | 28.1* | -5.2 | BODIPY interf DR=>122
O=C(Nc1cc(F)ccc1F)N[C@H]1CC[C@@H](CCn2cc(C3CC3)nn2)O[C@@H]1CO | . | -0.4 | . | . | . | . | .
CC(C)(C)NC(=O)c1cccc2c1OC(C)(C)C2 | 3.4 | 19.6 | -1.1 | 23.9* | -2.1 | 6.2 | -9.2
O=C(N[C@@H]1C=C[C@H](CC(=O)N2CCOCC2)O[C@H]1CO)c1cccc(F)c1 | . | -1.2 | . | . | . | . | .

Screening results as filed in PubChem BioAssay.
